Holding throughout (design): scale not given: direction of the effect not stated beside the values
Assay [1] deals with Protein translocase subunit SecA (Escherichia coli (strain K12)) (UniProt P10408). Put plainly: Assay to Identify E. coli SecA ATPase Inhibitors. It is filed as functional. Particulars: 30 µM.
Assay [2] concerns the target T1, Ubiquitin-activating enzyme e1, putative (Leishmania donovani (strain BPK282A1)) (UniProt E9BSI1).
T1 sequence (whole entry): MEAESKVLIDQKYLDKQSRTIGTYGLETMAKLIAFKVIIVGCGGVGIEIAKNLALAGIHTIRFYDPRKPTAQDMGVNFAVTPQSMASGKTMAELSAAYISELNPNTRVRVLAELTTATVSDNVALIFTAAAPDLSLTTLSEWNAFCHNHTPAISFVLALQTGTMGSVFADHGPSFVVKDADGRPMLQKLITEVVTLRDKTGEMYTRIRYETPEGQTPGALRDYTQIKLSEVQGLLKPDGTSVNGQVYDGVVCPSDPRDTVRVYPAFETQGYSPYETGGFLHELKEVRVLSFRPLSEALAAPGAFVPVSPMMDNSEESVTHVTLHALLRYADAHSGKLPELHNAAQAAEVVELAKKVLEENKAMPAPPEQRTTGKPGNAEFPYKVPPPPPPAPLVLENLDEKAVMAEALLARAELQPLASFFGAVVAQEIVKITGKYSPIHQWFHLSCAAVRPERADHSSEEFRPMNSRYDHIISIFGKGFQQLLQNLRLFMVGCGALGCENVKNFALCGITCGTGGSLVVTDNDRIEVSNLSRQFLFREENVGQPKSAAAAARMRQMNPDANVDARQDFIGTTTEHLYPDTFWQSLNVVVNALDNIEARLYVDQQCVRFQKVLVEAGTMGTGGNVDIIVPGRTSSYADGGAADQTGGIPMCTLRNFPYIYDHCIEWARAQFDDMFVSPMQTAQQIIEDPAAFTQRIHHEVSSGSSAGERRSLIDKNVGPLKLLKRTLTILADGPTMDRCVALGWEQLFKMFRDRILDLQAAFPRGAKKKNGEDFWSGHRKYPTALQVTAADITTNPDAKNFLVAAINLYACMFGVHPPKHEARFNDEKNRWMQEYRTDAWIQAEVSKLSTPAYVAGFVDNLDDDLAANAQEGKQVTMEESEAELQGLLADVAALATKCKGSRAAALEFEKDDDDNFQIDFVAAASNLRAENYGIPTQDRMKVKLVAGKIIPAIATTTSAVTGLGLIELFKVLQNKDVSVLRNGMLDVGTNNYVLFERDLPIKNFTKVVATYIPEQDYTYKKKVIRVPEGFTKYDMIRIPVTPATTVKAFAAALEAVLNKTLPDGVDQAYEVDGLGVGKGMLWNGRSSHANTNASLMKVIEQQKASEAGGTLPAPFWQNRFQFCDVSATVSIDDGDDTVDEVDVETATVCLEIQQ
Put plainly: Leishmania donovani Ubiquitin Activating Enzyme (LdE1). Particulars: 30 µM. It is filed as functional.

The target in assay [3] is AMP-activated protein kinase, AMPK (Homo sapiens) (UniProt P54646+O43741+P54619+Q9UGJ0+Q9Y478+Q13131+Q9UGI9). Put plainly: AMP-dependent Kinase enzyme assay. An in vitro enzyme assay that detects ADP turnover that is directly proportional to AMPK activity. This uses naive AMPK that is activated during the assay with MK-8722. In kind it is functional. Particulars: 30 µM.

In assay [4] the target is Sialic acid-binding Ig-like lectin 9 (Homo sapiens) (UniProt Q9Y336). Put plainly: Hs-Siglec9 ALPHAscreen SOP 20170721. Particulars: 10 µM. (In general: Bead proximity is the source of the signal in Alpha formats.)
The next assay relates to Trypanosoma cruzi. Put plainly: Trypanosoma cruzi phosphomannomutase and mannose-1-phosphate guanylyltransferase assay. It is filed as functional. Particulars: 10 µM.
Assay [5] addresses T2, Arginase-2, mitochondrial (Homo sapiens) (UniProt P78540).
T2 sequence (whole entry): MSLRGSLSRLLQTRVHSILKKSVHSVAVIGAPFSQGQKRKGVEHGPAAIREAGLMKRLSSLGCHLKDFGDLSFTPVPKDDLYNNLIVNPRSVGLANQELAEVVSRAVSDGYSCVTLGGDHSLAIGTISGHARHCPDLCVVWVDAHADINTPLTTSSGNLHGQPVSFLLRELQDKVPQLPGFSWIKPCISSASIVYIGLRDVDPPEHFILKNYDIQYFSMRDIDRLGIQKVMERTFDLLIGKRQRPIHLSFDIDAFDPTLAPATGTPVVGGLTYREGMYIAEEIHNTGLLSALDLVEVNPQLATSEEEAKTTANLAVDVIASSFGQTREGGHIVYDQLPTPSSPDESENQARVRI
Put plainly: in vitro enzyme assay to detect the production of urea directly proportional to the activity of Arginase II. Also: in the data most compounds retested in dose-response had high values. The settings on record: 33.3 µM. It is filed as functional.

For assay [6], the target named is T3, Proteasome subunit beta (Trypanosoma cruzi) (UniProt O96673).
T3 sequence (whole entry): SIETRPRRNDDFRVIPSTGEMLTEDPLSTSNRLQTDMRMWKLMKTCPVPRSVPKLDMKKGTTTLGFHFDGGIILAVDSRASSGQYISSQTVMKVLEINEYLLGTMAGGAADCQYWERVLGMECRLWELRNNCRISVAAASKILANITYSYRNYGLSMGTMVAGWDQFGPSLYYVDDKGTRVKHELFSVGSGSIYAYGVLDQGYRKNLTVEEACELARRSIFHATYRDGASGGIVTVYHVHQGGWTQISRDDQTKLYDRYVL
Put plainly: Trypanosoma cruzi proteasome chymotrypsin-like activity (TcProtChymo) assay. Also: in the data most compounds retested in dose-response had high values. It is filed as functional. Particulars: 9.37 µM.

Another assay is filed under the species Homo sapiens. In words: To identify inhibition of the IFN signalling (Jak-Stat) pathway via expression of an eGFP reporter gene under the control of an IFN-stimulated response element (ISRE) containing MxA promoter. It is filed as functional. Particulars: 30 µM.
The target of assay [7] is T4, Tyrosyl-tRNA synthetase, putative (Trypanosoma cruzi (strain CL Brener)) (UniProt Q4DSP6).
T4 sequence (whole entry): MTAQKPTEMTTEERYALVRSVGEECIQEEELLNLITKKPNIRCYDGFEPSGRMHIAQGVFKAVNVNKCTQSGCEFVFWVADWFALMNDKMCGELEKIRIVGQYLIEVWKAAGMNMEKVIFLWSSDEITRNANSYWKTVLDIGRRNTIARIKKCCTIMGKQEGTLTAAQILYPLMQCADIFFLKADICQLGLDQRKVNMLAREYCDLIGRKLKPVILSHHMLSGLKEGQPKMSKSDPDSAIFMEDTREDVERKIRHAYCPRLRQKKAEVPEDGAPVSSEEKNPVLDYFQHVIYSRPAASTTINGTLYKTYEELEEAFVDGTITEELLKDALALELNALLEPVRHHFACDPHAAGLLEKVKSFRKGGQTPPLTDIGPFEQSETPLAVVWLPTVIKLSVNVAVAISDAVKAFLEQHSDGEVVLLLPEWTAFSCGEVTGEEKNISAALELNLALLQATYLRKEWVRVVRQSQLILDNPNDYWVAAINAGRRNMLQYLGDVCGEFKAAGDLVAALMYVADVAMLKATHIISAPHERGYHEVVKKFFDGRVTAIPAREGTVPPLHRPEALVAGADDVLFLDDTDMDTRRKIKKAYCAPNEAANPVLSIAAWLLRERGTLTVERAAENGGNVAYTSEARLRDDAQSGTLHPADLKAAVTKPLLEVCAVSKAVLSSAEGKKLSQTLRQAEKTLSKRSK
Put plainly: Trypanosoma cruzi tyrosyl tRNA synthetase (TcYRS) _High Tyrosine SOP. Also: in the data most compounds retested in dose-response had high values. In kind it is functional. Particulars: 30 µM.

Assay [8] addresses T4, Tyrosyl-tRNA synthetase, putative (Trypanosoma cruzi (strain CL Brener)). Put plainly: Trypanosoma cruzi tyrosyl tRNA synthetase (TcYRS) SOP. Particulars: 30 µM. In kind it is functional.
Assay [9] has as its target Chromo domain-containing protein 1 (Saccharomyces cerevisiae (strain ATCC 204508 / S288c) (Baker's yeast)) (UniProt P32657). Put plainly: ScCHD-1 Enzyme Inhibition Assay. Also: in the data most compounds retested in dose-response had high values. The settings on record: 30 µM. It is filed as functional.

For some of these results: Entries with a potency or affinity are not part of this list.

The values below come from ChEMBL document CHEMBL3988442, “University of Dundee, Small-Polar-MMV Screening Library” (2021).

Sialic acid-binding Ig-like lectin 9 (Homo sapiens), sequence (Q9Y336 whole entry): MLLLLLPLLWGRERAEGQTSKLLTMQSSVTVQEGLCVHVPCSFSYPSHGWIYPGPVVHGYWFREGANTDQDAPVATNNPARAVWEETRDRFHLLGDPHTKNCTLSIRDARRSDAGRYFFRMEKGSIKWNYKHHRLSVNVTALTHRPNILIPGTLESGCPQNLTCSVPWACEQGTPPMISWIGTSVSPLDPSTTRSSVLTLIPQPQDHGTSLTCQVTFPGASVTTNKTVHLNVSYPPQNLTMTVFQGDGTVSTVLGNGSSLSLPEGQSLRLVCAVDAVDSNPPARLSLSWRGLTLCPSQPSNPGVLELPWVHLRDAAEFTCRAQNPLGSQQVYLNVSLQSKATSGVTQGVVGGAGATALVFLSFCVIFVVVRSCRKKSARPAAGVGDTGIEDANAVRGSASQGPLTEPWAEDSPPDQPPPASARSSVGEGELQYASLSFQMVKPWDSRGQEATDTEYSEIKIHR
Protein translocase subunit SecA (Escherichia coli (strain K12)), sequence (P10408 whole entry): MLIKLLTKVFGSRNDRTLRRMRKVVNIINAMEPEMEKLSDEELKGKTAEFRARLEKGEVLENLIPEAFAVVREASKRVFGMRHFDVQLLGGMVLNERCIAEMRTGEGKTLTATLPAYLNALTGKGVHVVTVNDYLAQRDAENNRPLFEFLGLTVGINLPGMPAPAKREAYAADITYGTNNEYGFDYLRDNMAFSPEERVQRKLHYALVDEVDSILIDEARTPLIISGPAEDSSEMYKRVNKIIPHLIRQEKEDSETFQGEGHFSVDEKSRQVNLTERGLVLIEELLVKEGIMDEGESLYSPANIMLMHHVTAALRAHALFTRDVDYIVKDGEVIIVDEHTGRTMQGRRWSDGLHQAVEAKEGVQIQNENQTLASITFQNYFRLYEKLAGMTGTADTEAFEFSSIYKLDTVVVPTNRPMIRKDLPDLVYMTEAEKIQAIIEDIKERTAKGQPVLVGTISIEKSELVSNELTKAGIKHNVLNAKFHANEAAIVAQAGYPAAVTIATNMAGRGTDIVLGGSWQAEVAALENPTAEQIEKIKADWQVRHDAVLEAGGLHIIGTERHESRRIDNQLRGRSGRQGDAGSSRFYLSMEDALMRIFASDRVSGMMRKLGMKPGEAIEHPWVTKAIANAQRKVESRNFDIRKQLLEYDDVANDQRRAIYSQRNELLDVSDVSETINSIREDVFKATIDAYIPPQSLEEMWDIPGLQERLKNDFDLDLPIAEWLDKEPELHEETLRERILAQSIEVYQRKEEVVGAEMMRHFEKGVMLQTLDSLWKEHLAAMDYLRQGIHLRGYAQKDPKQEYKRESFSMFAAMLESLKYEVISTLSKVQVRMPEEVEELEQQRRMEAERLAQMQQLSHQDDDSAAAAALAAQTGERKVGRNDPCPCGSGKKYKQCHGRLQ
Chromo domain-containing protein 1 (Saccharomyces cerevisiae (strain ATCC 204508 / S288c) (Baker's yeast)), sequence (P32657 whole entry, the tested form may be a part): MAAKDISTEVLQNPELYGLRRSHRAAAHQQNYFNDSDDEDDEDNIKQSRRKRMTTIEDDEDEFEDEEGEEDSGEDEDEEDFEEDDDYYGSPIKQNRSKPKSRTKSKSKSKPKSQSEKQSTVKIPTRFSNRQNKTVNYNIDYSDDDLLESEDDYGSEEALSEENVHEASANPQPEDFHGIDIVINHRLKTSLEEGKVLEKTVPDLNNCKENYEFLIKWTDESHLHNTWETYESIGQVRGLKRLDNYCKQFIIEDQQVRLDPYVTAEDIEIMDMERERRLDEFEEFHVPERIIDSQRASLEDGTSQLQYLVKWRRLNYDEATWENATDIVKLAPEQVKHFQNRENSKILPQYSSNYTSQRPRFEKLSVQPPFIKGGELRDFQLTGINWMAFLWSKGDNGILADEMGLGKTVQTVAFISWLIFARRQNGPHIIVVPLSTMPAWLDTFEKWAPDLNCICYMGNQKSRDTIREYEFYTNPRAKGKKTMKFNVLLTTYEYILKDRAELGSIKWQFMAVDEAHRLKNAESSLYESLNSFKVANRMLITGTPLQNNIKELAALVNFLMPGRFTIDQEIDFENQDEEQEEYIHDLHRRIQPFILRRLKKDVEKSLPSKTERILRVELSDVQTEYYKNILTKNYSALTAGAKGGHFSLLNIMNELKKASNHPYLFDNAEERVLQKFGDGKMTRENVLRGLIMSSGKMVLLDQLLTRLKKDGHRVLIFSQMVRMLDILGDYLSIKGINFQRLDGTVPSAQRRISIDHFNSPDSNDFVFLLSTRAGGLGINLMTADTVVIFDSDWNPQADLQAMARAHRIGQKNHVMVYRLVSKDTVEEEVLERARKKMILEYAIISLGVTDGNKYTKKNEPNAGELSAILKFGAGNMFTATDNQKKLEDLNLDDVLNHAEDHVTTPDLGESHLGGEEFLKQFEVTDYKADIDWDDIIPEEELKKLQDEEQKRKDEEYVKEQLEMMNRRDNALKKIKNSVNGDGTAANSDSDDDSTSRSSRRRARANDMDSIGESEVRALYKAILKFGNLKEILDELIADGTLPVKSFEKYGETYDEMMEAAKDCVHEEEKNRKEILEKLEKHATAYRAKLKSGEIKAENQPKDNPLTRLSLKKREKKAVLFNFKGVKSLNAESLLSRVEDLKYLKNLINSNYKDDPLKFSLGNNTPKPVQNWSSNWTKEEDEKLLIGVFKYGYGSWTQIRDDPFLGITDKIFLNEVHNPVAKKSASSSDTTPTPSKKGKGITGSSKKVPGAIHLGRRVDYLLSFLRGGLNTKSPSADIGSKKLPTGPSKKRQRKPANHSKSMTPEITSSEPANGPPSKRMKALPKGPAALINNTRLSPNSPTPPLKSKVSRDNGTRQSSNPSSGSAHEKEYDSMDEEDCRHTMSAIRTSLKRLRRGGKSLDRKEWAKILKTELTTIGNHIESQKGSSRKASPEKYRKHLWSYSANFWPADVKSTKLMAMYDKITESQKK

Turning to `O=C1CCCN1Cc1ncn2c1CN(C(=O)c1cccc(F)c1)CCC2`, the Percent Effect in assay [1] was -0.833%; in assay [2], 16.2%; in [3], -2.98%; in [4], 12%; in the assay with Trypanosoma cruzi, 3.42%; in assay [5] it was 20.6%. Moreover, the Percent Effect is 13.3% in [6]; 17.8% in the assay filed under Homo sapiens; 8.6% in [7]; 16.1% in [8]; -12.8% in assay [9].

Take `CN1C(=O)CC(c2cnn(C)c2)C12CCN(C(=O)C1CC=CC1)CC2` (stereo unspecified): the Percent Effect was -3.3% in assay [1]; -2.7% in [2]; 6.7% in [3]; 5.51% in assay [4]; -2.25% in the assay on Trypanosoma cruzi; -2.23% in assay [5]. In addition, the Percent Effect in assay [6] was 7.2%; in the assay filed under Homo sapiens it was -12.6%; in assay [7] it was -1.08%; in assay [8], -2.56%; in [9], 9.24%.

For `Cc1nc(C)n(CC2CCCCN2Cc2nnc(C3CC3)o2)n1` (stereo unspecified), the Percent Effect in [1] was 0.312%; in [2], 2.6%; in [3] it was 3.13%; in [4], 1.14%; with Trypanosoma cruzi, 3.37%; in assay [5] it was 0.712%. Besides, the Percent Effect in [6] is 1.69%; in the assay filed under Homo sapiens, 1.94%; in assay [7], 0.971%; in assay [8], 7.32%; in assay [9], -9.02%.

For the compound `COc1c(CNC(c2ccc(F)cc2)C(C)(C)C)c(C)nn1C` (stereo unspecified), the Percent Effect in assay [1] is -1.68%; in [2], 5.26%; in [3] it was -4.48%; in [4] it was 2.41%; with Trypanosoma cruzi it was -6.01%; in assay [5], -7.28%. For the same compound, the Percent Effect in assay [6] was 4.84%; in the assay listed under Homo sapiens, 30.8%; in assay [7], 0.49%; in assay [8], -4.88%; in assay [9], -5.33%.

Consider `NC(=O)c1nnn(-c2ccc(Br)cc2)n1`, for which the Percent Effect in [1] was -5.42%; in assay [2], 18.2%; in assay [3], -6.83%; in assay [4], -10.8%; in the assay with Trypanosoma cruzi it was 7.59%; in assay [5] it was 3.23%. The Percent Effect in assay [6] was 11.5%; in the assay listed under Homo sapiens it was 17.2%; in [7], 5.29%; in [8], 6.41%; in assay [9], -9.19%.

Regarding `COc1ccccc1OC1(C(=O)O)CCN(c2nccnc2C)CC1`, the Percent Effect in assay [1] is -2.61%; in assay [2] it was 5.48%; in [3], -1.61%; in [4] it was 9.27%; in the assay with Trypanosoma cruzi, 1.19%; in assay [5], -5.19%. In addition, the Percent Effect in [6] is 9.16%; in the assay filed under Homo sapiens, -8.06%; in assay [7], 5.21%; in [8], 23.5%; in assay [9] it was -6.84%.

For `CN(C)CCCNC(=O)CNC(=O)N1CCc2c([nH]c3ccccc23)C1`, the Percent Effect in [1] is -6.34%; in assay [2], -1.33%; in assay [3] it was 20.1%; in assay [4] it was -2.5%; in the assay on Trypanosoma cruzi it was -2.16%; in [5] it was -10.4%. The Percent Effect is 9.06% in [6]; 13.6% in the assay listed under Homo sapiens; 1.06% in assay [7]; -5.13% in assay [8]; -6.13% in assay [9].

As for `O=C(c1ccc(O)c(Cl)c1)N1CCC(c2n[nH]c(C3CC3)n2)CC1`, the Percent Effect in [1] was -6.1%; in assay [2], 3.8%; in assay [3] it was -0.285%; in [4] it was -6.96%; with Trypanosoma cruzi, -5.44%; in assay [5], -1.5%. Further, the Percent Effect in assay [6] is 9.61%; in the assay listed under Homo sapiens, 8.98%; in [7], 1.04%; in assay [8], 0%; in assay [9] it was -0.322%.

On to `O=C(NCCN1CCCCCC1=O)c1ccn(-c2ccc(F)cc2)n1`, for which the Percent Effect in assay [1] was 1.12%; in assay [2] it was 13.5%; in assay [3], -9.65%; in [4] it was -9.89%; in the assay on Trypanosoma cruzi, -6.51%; in [5], 0%. Besides, the Percent Effect in assay [6] is 15.5%; in the assay filed under Homo sapiens it was 24.8%; in [7], 4.43%; in assay [8], 16.1%; in [9], -5.87%.

In the case of `O=c1oc(-c2ccc(F)cc2)nn1CN1CCN(C2CCCC2)CC1`, the Percent Effect in assay [1] was -3.25%; in assay [2], 18.2%; in assay [3], 2.12%; in [4] it was -0.647%; with Trypanosoma cruzi it was -2.25%; in assay [5], -3.56%. Further, the Percent Effect in [6] is 7.6%; in the assay filed under Homo sapiens, -3.58%; in assay [7], 9.71%; in [8], 19.5%; in [9], -6.38%.

With `CN1CCC(c2nnc(CN3CCC(O)CC3)n2C)CC1`, the Percent Effect was -3.38% in assay [1]; 8.22% in [2]; 6.23% in assay [3]; -1.15% in [4]; -1.76% with Trypanosoma cruzi; 1.82% in assay [5]. The Percent Effect in [6] is 8.87%; in the assay filed under Homo sapiens, 1%; in assay [7], 4.3%; in [8] it was 15%; in assay [9], -4.74%.
